Measured values from PubChem BioAssay (NCI).
The panel holds about 79,000 compounds, 15% with a hit somewhere; the sample as a whole holds those more often. A number with no mark means an inactive call. Active and inactive are the calls of the source. No stated cut-off is given here; in the data, active means growth inhibition above about 70%; inactive means the rest.

Key:
[1] = NCI Yeast Anticancer Drug Screen. Data for the rad50 strain (AID 155);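 further: 0% = growth of vehicle-only cultures of the same strain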; details: S. cerevisiae rad50 strain growth inhibition, hits give high values
How it was run: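 Vehicle-treated cultures provide the reference for the growth inhibition reported for compound-exposed, repair-deficient yeast.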

[2] = NCI Yeast Anticancer Drug Screen. Data for the mec2-1 strain (AID 157); details: S. cerevisiae mec2-1 strain, hits give high values
How it was run: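 Mutant yeast (mec2-1) grown with compound; growth inhibition relative to vehicle control reported.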

[3] = NCI Yeast Anticancer Drug Screen. Data for the sgs1 mgt1 strain (AID 161);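 further: 0% = growth of cultures given vehicle only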; details: S. cerevisiae sgs1 mgt1 strain, hits give high values
How it was run: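 Percent growth inhibition was derived by comparing compound-exposed mutant yeast with vehicle-exposed cultures. The strain carries alterations in DNA damage repair.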

[4] = NCI Yeast Anticancer Drug Screen. Data for the cln2 rad14 strain (AID 165);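 further: 0% = growth equal to vehicle treated cultures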; details: S. cerevisiae cln2 rad14 strain, hits give high values
How it was run: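 Readout is yeast growth inhibition versus vehicle-treated controls, using a strain with cln2 and rad14 alterations exposed to compound.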

[5] = NCI Yeast Anticancer Drug Screen. Data for the bub3 strain (AID 167); details: S. cerevisiae bub3 mutant strain, hits give high values
How it was run: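 Mutant yeast screening strain plus compound; vehicle-treated cultures serve as the 0% inhibition reference.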

[6] = NCI Yeast Anticancer Drug Screen. Data for the mlh1 rad18 strain (AID 175); details: S. cerevisiae mlh1 rad18 strain growth inhibition, hits give high values
How it was run: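 Genetically defined yeast (DNA repair-deficient) exposed to compounds; growth inhibition determined relative to vehicle.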

[7] = at 5.0 µM (retest, dose inferred, filed as 0.5)
[8] = at 50.0 µM (retest, dose inferred, filed as 5.0)

COc1ccc(C(O)/C(=N\NC(N)=S)c2nc3ccc([N+](=O)[O-])cc3[nH]c2=O)cc1OC (stereo not given)
growth inhibition [1, 7]: 4%
growth inhibition [1, 8]: 97% (active)
growth inhibition ([1]; at 50.0 µM): 66.1%
growth inhibition [2, 7]: 1%
growth inhibition [2, 8]: 99% (active)
growth inhibition ([2]; at 50.0 µM): 28.2%
growth inhibition [3, 7]: 4%
growth inhibition [3, 8]: 97% (active)
growth inhibition ([3]; at 50.0 µM): 20.6%
growth inhibition [4, 7]: 1%
growth inhibition [4, 8]: 98% (active)
growth inhibition ([4]; at 50.0 µM): 6.55%
growth inhibition [5, 7]: 6%
growth inhibition [5, 8]: 98% (active)
growth inhibition ([5]; at 50.0 µM): 22.7%
growth inhibition [6, 7]: 0%
growth inhibition [6, 8]: 97% (active)
growth inhibition ([6]; at 50.0 µM): 52.8%

Cc1ccccc1C(=N)c1ccccc1Cc1cccc2ccccc12
growth inhibition [1, 7]: 9%
growth inhibition [1, 8]: 93% (active)
growth inhibition ([1]; at 50.0 µM): 92.5% (active)
growth inhibition [2, 7]: -10%
growth inhibition [2, 8]: 91% (active)
growth inhibition ([2]; at 50.0 µM): 88.5% (active)
growth inhibition [3, 7]: -1%
growth inhibition [3, 8]: 92% (active)
growth inhibition ([3]; at 50.0 µM): 93.2% (active)
growth inhibition [4, 7]: -11%
growth inhibition [4, 8]: 87% (active)
growth inhibition ([4]; at 50.0 µM): 78.9% (active)
growth inhibition [5, 7]: -9%
growth inhibition [5, 8]: 93% (active)
growth inhibition ([5]; at 50.0 µM): 88.4% (active)
growth inhibition [6, 7]: 0%
growth inhibition [6, 8]: 91% (active)
growth inhibition ([6]; at 50.0 µM): 91.2% (active)

Cc1ccc(NC(=O)CCCC(=O)C(C#N)c2ccccc2C)cc1C (stereo not given)
growth inhibition [1, 7]: -5%
growth inhibition [1, 8]: 7%
growth inhibition ([1]; at 50.0 µM): -17.3%
growth inhibition [2, 7]: -2%
growth inhibition [2, 8]: 3%
growth inhibition ([2]; at 50.0 µM): 11.4%
growth inhibition [3, 7]: -5%
growth inhibition [3, 8]: -19%
growth inhibition ([3]; at 50.0 µM): 10.6%
growth inhibition [4, 7]: -8%
growth inhibition [4, 8]: -5%
growth inhibition ([4]; at 50.0 µM): -19.1%
growth inhibition [5, 7]: -1%
growth inhibition [5, 8]: 2%
growth inhibition ([5]; at 50.0 µM): 5.75%
growth inhibition [6, 7]: 1%
growth inhibition [6, 8]: -4%
growth inhibition ([6]; at 50.0 µM): 12.1%

CN(C)c1ccc(C=Nc2cncc3ccccc23)cc1
growth inhibition [1, 7]: 0%
growth inhibition [1, 8]: -11%
growth inhibition ([1]; at 50.0 µM): -55.6%
growth inhibition [2, 7]: 5%
growth inhibition [2, 8]: -9%
growth inhibition ([2]; at 50.0 µM): -18.6%
growth inhibition [3, 7]: -3%
growth inhibition [3, 8]: 10%
growth inhibition ([3]; at 50.0 µM): -12.8%
growth inhibition [4, 7]: -20%
growth inhibition [4, 8]: -6%
growth inhibition ([4]; at 50.0 µM): -39.5%
growth inhibition [5, 7]: 3%
growth inhibition [5, 8]: 4%
growth inhibition ([5]; at 50.0 µM): -6.05%
growth inhibition [6, 7]: 7%
growth inhibition [6, 8]: 4%
growth inhibition ([6]; at 50.0 µM): -7.35%

CC(C)(C)c1ccc(C(C)(C)C)cc1
growth inhibition [1, 7]: 1%
growth inhibition [1, 8]: 3%
growth inhibition ([1]; at 50.0 µM): -10.7%
growth inhibition [2, 7]: -5%
growth inhibition [2, 8]: -4%
growth inhibition ([2]; at 50.0 µM): 6.55%
growth inhibition [3, 7]: 1%
growth inhibition [3, 8]: -9%
growth inhibition ([3]; at 50.0 µM): -20.4%
growth inhibition [4, 7]: 4%
growth inhibition [4, 8]: -7%
growth inhibition ([4]; at 50.0 µM): 50.8%
growth inhibition [5, 7]: 5%
growth inhibition [5, 8]: 13%
growth inhibition ([5]; at 50.0 µM): 3%
growth inhibition [6, 7]: -2%
growth inhibition [6, 8]: 1%
growth inhibition ([6]; at 50.0 µM): 1.55%

C=CCCCCn1c2ccccc2c2c(C)c3c[n+](C)ccc3c(C)c21
growth inhibition [1, 7]: 99% (active)
growth inhibition [1, 8]: 99% (active)
growth inhibition ([1]; at 50.0 µM): 89.7% (active)
growth inhibition [2, 7]: 99% (active)
growth inhibition [2, 8]: 99% (active)
growth inhibition ([2]; at 50.0 µM): 91.8% (active)
growth inhibition [3, 7]: 97% (active)
growth inhibition [3, 8]: 97% (active)
growth inhibition ([3]; at 50.0 µM): 90.3% (active)
growth inhibition [4, 7]: 100% (active)
growth inhibition [4, 8]: 100% (active)
growth inhibition ([4]; at 50.0 µM): 90.7% (active)
growth inhibition [5, 7]: 98% (active)
growth inhibition [5, 8]: 98% (active)
growth inhibition ([5]; at 50.0 µM): 91.4% (active)
growth inhibition [6, 7]: 98% (active)
growth inhibition [6, 8]: 98% (active)
growth inhibition ([6]; at 50.0 µM): 88.8% (active)

NNC(=O)N/N=C(/CC1(O)C(=O)Nc2ccc(Br)cc21)c1ccccc1 (stereo not given)
growth inhibition [1, 7]: -1%
growth inhibition [1, 8]: 83% (active)
growth inhibition ([1]; at 50.0 µM): 88.3% (active)
growth inhibition [2, 7]: 1%
growth inhibition [2, 8]: 66%
growth inhibition ([2]; at 50.0 µM): 83.8% (active)
growth inhibition [3, 7]: -2%
growth inhibition [3, 8]: 86% (active)
growth inhibition ([3]; at 50.0 µM): 89.6% (active)
growth inhibition [4, 7]: -5%
growth inhibition [4, 8]: 48%
growth inhibition ([4]; at 50.0 µM): 10.2%
growth inhibition [5, 7]: 8%
growth inhibition [5, 8]: 91% (active)
growth inhibition ([5]; at 50.0 µM): 81.3% (active)
growth inhibition [6, 7]: 0%
growth inhibition [6, 8]: 71% (active)
growth inhibition ([6]; at 50.0 µM): 93.7% (active)

C/C(=N\NC(=S)N/N=C(\C)c1ccccn1)c1ccccn1
growth inhibition [1, 7]: 93% (active)
growth inhibition [1, 8]: 99% (active)
growth inhibition ([1]; at 50.0 µM): 88.2% (active)
growth inhibition [2, 7]: 90% (active)
growth inhibition [2, 8]: 99% (active)
growth inhibition ([2]; at 50.0 µM): 91.5% (active)
growth inhibition [3, 7]: 88% (active)
growth inhibition [3, 8]: 99% (active)
growth inhibition ([3]; at 50.0 µM): 84.7% (active)
growth inhibition [4, 7]: 93% (active)
growth inhibition [4, 8]: 98% (active)
growth inhibition ([4]; at 50.0 µM): 88.2% (active)
growth inhibition [5, 7]: 95% (active)
growth inhibition [5, 8]: 99% (active)
growth inhibition ([5]; at 50.0 µM): 87.9% (active)
growth inhibition [6, 7]: 93% (active)
growth inhibition [6, 8]: 99% (active)
growth inhibition ([6]; at 50.0 µM): 83% (active)

c1ccc2c(c1)Cc1nc3ccccc3nc1-2
growth inhibition [1, 7]: -33%
growth inhibition [1, 8]: 93% (active)
growth inhibition ([1]; at 50.0 µM): 98.3% (active)
growth inhibition [2, 7]: -42%
growth inhibition [2, 8]: 93% (active)
growth inhibition ([2]; at 50.0 µM): 98.2% (active)
growth inhibition [3, 7]: -59%
growth inhibition [3, 8]: 86% (active)
growth inhibition ([3]; at 50.0 µM): 90.6% (active)
growth inhibition [4, 7]: -56%
growth inhibition [4, 8]: 88% (active)
growth inhibition ([4]; at 50.0 µM): 90% (active)
growth inhibition [5, 7]: -65%
growth inhibition [5, 8]: 90% (active)
growth inhibition ([5]; at 50.0 µM): 97.4% (active)
growth inhibition [6, 7]: -118%
growth inhibition [6, 8]: 92% (active)
growth inhibition ([6]; at 50.0 µM): 97.8% (active)

CC(=O)OC1CCC2(C)C(=CCC3C2CCC2(C)C3CC(C(N)=O)C2C(C)=O)C1 (stereo not given)
growth inhibition [1, 7]: -2%
growth inhibition [1, 8]: 25%
growth inhibition ([1]; at 50.0 µM): 49%
growth inhibition [2, 7]: 1%
growth inhibition [2, 8]: 79% (active)
growth inhibition ([2]; at 50.0 µM): 14.6%
growth inhibition [3, 7]: 6%
growth inhibition [3, 8]: 75% (active)
growth inhibition ([3]; at 50.0 µM): 76.8% (active)
growth inhibition [4, 7]: -3%
growth inhibition [4, 8]: 57%
growth inhibition ([4]; at 50.0 µM): 61.6%
growth inhibition [5, 7]: 9%
growth inhibition [5, 8]: 97% (active)
growth inhibition ([5]; at 50.0 µM): 7.4%
growth inhibition [6, 7]: -1%
growth inhibition [6, 8]: 70% (active)
growth inhibition ([6]; at 50.0 µM): 59.3%
